The supplement of paper PMC10646978
± gives the standard deviation.

Tests used:
Details in all cases: modulator concentration 10 µM
[1] = test system: RAW-Dual (murine macrophage reporter line); experiment: NF-kB reporter (SEAP) activity fold change vs agonist alone; higher = enhanced NF-kB activity
How it was run: (§1)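 Compound reached 10 μM final in each well by pin transfer, onto RAW-Dual murine macrophage reporter cells seeded at 50 000 per well in 384-well plates. After 1 hour at 37 °C, the cells were stimulated overnight with a PRR agonist. SEAP in the supernatant was read with QUANTI-Blue at 620 nm absorbance for NF-κB, and Lucia luciferase was read with QUANTI-Luc luminescence for IRF. Each signal was turned into fold change against the mean agonist-only control on the same plate, and two replicate plates were averaged with propagated errors.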

[2] = test system: RAW-Dual (murine macrophage reporter line); experiment: IRF reporter (Lucia luciferase) activity fold change vs agonist alone; higher = enhanced IRF activity
How it was run: as §1

[3] = test system: RAW-Dual (murine macrophage reporter line); experiment: viability score (confluency relative to resting cells, overnight) (fraction); higher = more viable, active = viable (0.7 or more)
How it was run: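 Overnight exposure to 10 μM final compound was carried out on RAW-Dual macrophages in 384-well plates. IncuCyte software generated two confluency masks over all wells imaged with IncuCyte. The viability score gives confluency in relation to resting cells. A compound met the cutoff if each mask exceeded 70% of resting cells.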

[4] = agonist: CpG ODN 1826 0.5 ug/mL

COc1ccc(N(CC(=O)N(C)Cc2ccccc2)S(C)(=O)=O)cc1OC
NF-kB reporter [1, 4]: 1.08 ± 0.086 | NF-kB reporter ([1]; agonist: LPS 0.1 ug/mL): 1.02 ± 0.083 | NF-kB reporter ([1]; agonist: MPLA […]): 1.05 ± 0.08 | IRF reporter ([2]; agonist: 3'3'-cGAMP 10 ug/mL): 1.03 ± 0.026 | IRF reporter ([2]; agonist: LPS 0.1 ug/mL): 1.45 ± 0.21 | IRF reporter ([2]; agonist: MPLA […]): 1.1 ± 0.18 | viability score [3]: 1.01 (active)

CCOC(=O)c1ccccc1NC(=O)CN(c1cc(Cl)ccc1OC)S(C)(=O)=O
NF-kB reporter [1, 4]: 1.02 ± 0.15 | NF-kB reporter ([1]; agonist: LPS 0.1 ug/mL): 1.09 ± 0.067 | NF-kB reporter ([1]; agonist: MPLA […]): 0.897 ± 0.054 | IRF reporter ([2]; agonist: 3'3'-cGAMP 10 ug/mL): 1.02 ± 0.029 | IRF reporter ([2]; agonist: LPS 0.1 ug/mL): 1.38 ± 0.2 | IRF reporter ([2]; agonist: MPLA […]): 1.14 ± 0.14 | viability score [3]: 1.01 (active)

Cc1cn2nc(C(=O)Nc3ccccc3N3CCN(C)CC3)cc2c(=O)[nH]1
NF-kB reporter [1, 4]: 0.685 ± 0.035 | NF-kB reporter ([1]; agonist: LPS 0.1 ug/mL): 1.08 ± 0.11 | NF-kB reporter ([1]; agonist: MPLA […]): 0.864 ± 0.047 | IRF reporter ([2]; agonist: 3'3'-cGAMP 10 ug/mL): 1.02 ± 0.052 | IRF reporter ([2]; agonist: LPS 0.1 ug/mL): 1.26 ± 0.076 | IRF reporter ([2]; agonist: MPLA […]): 1.09 ± 0.098 | viability score [3]: 0.941 (active)

Cc1ccc(N2C(=O)C(Cl)=C(Nc3cccc(C)c3C)C2=O)cc1Cl
NF-kB reporter [1, 4]: 0.739 ± 0.062 | NF-kB reporter ([1]; agonist: LPS 0.1 ug/mL): 0.897 ± 0.064 | NF-kB reporter ([1]; agonist: MPLA […]): 1.28 ± 0.053 | IRF reporter ([2]; agonist: 3'3'-cGAMP 10 ug/mL): 0.549 ± 0.063 | IRF reporter ([2]; agonist: LPS 0.1 ug/mL): 0.954 ± 0.039 | IRF reporter ([2]; agonist: MPLA […]): 1.63 ± 0.21 | viability score [3]: 0.995 (active)

Cc1ccc(CCNc2ccccc2C)cn1
NF-kB reporter [1, 4]: 1.05 ± 0.084 | NF-kB reporter ([1]; agonist: LPS 0.1 ug/mL): 0.931 ± 0.11 | NF-kB reporter ([1]; agonist: MPLA […]): 1.2 ± 0.12 | IRF reporter ([2]; agonist: 3'3'-cGAMP 10 ug/mL): 1 ± 0.067 | IRF reporter ([2]; agonist: LPS 0.1 ug/mL): 1.35 ± 0.21 | IRF reporter ([2]; agonist: MPLA […]): 1.73 ± 0.39 | viability score [3]: 0.993 (active)

COc1cc(C)ccc1NC(=O)Cc1csc(NC(=O)Nc2ccccc2OC)n1
NF-kB reporter [1, 4]: 1.32 ± 0.14 | NF-kB reporter ([1]; agonist: LPS 0.1 ug/mL): 1.02 ± 0.074 | NF-kB reporter ([1]; agonist: MPLA […]): 0.887 ± 0.1 | IRF reporter ([2]; agonist: 3'3'-cGAMP 10 ug/mL): 0.978 ± 0.063 | IRF reporter ([2]; agonist: LPS 0.1 ug/mL): 0.793 ± 0.059 | IRF reporter ([2]; agonist: MPLA […]): 0.818 ± 0.26 | viability score [3]: 1 (active)

Br.COc1ccc(C2=NN(c3nc(-c4ccc(OC)c(F)c4)cs3)C(c3ccc(OC)cc3)C2)cc1 (stereo unspecified)
NF-kB reporter [1, 4]: 0.964 ± 0.068 | NF-kB reporter ([1]; agonist: LPS 0.1 ug/mL): 0.997 ± 0.11 | NF-kB reporter ([1]; agonist: MPLA […]): 0.914 ± 0.1 | IRF reporter ([2]; agonist: 3'3'-cGAMP 10 ug/mL): 0.805 ± 0.071 | IRF reporter ([2]; agonist: LPS 0.1 ug/mL): 1.22 ± 0.08 | IRF reporter ([2]; agonist: MPLA […]): 1.05 ± 0.39 | viability score [3]: 1.01 (active)

NS(=O)(=O)c1cc(Cl)c(Cl)c(S(N)(=O)=O)c1 [Prestw-809]
NF-kB reporter [1, 4]: 1.15 ± 0.13 | NF-kB reporter ([1]; agonist: LPS 0.1 ug/mL): 1.02 ± 0.083 | NF-kB reporter ([1]; agonist: MPLA […]): 0.953 ± 0.046 | IRF reporter ([2]; agonist: 3'3'-cGAMP 10 ug/mL): 0.916 ± 0.067 | IRF reporter ([2]; agonist: LPS 0.1 ug/mL): 0.92 ± 0.093 | IRF reporter ([2]; agonist: MPLA […]): 0.911 ± 0.16 | viability score [3]: 1 (active)

COc1ccc2ccccc2c1C=C1SC(=S)N(CC(=O)O)C1=O
NF-kB reporter [1, 4]: 1.05 ± 0.081 | NF-kB reporter ([1]; agonist: LPS 0.1 ug/mL): 1 ± 0.12 | NF-kB reporter ([1]; agonist: MPLA […]): 1 ± 0.099 | IRF reporter ([2]; agonist: 3'3'-cGAMP 10 ug/mL): 0.988 ± 0.053 | IRF reporter ([2]; agonist: LPS 0.1 ug/mL): 1.34 ± 0.27 | IRF reporter ([2]; agonist: MPLA […]): 1.52 ± 0.4 | viability score [3]: 1.04 (active)

COC(=O)c1cccc(-c2ccc(C=NN3C(=O)C4C5C=CC(CC5)C4C3=O)o2)c1 (stereo unspecified)
NF-kB reporter [1, 4]: 1.04 ± 0.1 | NF-kB reporter ([1]; agonist: LPS 0.1 ug/mL): 1.14 ± 0.082 | NF-kB reporter ([1]; agonist: MPLA […]): 0.815 ± 0.055 | IRF reporter ([2]; agonist: 3'3'-cGAMP 10 ug/mL): 0.867 ± 0.025 | IRF reporter ([2]; agonist: LPS 0.1 ug/mL): 1.55 ± 0.22 | IRF reporter ([2]; agonist: MPLA […]): 1.36 ± 0.14 | viability score [3]: 1 (active)

CCOC(=O)C1=C(C)NC(C)=C(C(=O)OCC)C1c1ccc(OC)cc1
NF-kB reporter [1, 4]: 0.973 ± 0.088 | NF-kB reporter ([1]; agonist: LPS 0.1 ug/mL): 1.05 ± 0.066 | NF-kB reporter ([1]; agonist: MPLA […]): 1.02 ± 0.068 | IRF reporter ([2]; agonist: 3'3'-cGAMP 10 ug/mL): 1.17 ± 0.044 | IRF reporter ([2]; agonist: LPS 0.1 ug/mL): 0.867 ± 0.081 | IRF reporter ([2]; agonist: MPLA […]): 0.987 ± 0.27 | viability score [3]: 0.946 (active)

O=C(Nc1ccc(F)c(F)c1)c1ccnc(OCC2CCOCC2)c1
NF-kB reporter [1, 4]: 1.15 ± 0.07 | NF-kB reporter ([1]; agonist: LPS 0.1 ug/mL): 0.969 ± 0.084 | NF-kB reporter ([1]; agonist: MPLA […]): 0.908 ± 0.046 | IRF reporter ([2]; agonist: 3'3'-cGAMP 10 ug/mL): 0.856 ± 0.051 | IRF reporter ([2]; agonist: LPS 0.1 ug/mL): 1.16 ± 0.14 | IRF reporter ([2]; agonist: MPLA […]): 1.26 ± 0.36 | viability score [3]: 0.995 (active)

COC(=O)C1=C(C)NC(C)=C(C(=O)OCC(C)C)C1c1ccccc1[N+](=O)[O-] (stereo unspecified)
NF-kB reporter [1, 4]: 0.884 ± 0.092 | NF-kB reporter ([1]; agonist: LPS 0.1 ug/mL): 0.81 ± 0.05 | NF-kB reporter ([1]; agonist: MPLA […]): 0.748 ± 0.075 | IRF reporter ([2]; agonist: 3'3'-cGAMP 10 ug/mL): 0.371 ± 0.017 | IRF reporter ([2]; agonist: LPS 0.1 ug/mL): 0.783 ± 0.066 | IRF reporter ([2]; agonist: MPLA […]): 0.562 ± 0.052 | viability score [3]: 0.923 (active)
